Measured values published in article PMC7862700, “An all-to-all approach to the identification of sequence-specific readers for epigenetic DNA modifications on cytosine”.

Assays:
Test in all cases: DAPPL (digital affinity profiling via proximity ligation, sequencing); 10 mM Tris-HCl pH 7.5, 50 mM NaCl, 1 mM DTT, 4% glycerol, room temperature, 30 min; GST-TFs on glutathione beads, 16-mer random dsDNA library, 0.1% formaldehyde crosslink after washing; high values mean tight binding
Details in all cases: protein: recombinant; tags: N-terminal GST; dsDNA, one strand shown
[1] = biological target: T1, ELK1 (Homo sapiens, UniProt P19419 1-428)
T1 sequence: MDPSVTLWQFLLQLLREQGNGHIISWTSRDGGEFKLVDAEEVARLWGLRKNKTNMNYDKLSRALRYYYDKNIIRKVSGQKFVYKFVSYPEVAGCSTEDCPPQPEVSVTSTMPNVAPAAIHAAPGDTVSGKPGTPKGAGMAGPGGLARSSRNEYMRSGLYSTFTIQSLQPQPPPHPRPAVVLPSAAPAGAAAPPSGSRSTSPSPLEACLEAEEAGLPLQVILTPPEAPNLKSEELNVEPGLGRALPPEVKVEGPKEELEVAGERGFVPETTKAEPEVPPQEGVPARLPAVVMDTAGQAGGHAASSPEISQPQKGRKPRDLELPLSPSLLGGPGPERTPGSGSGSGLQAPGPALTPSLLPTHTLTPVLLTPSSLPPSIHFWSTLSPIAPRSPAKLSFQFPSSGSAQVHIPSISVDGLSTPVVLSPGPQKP
In short: (§1)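 Human transcription factors fused to GST were expressed in yeast, captured on glutathione beads, given DNA barcodes and pooled with a GST-only negative control. Pools were incubated with 200 nmole of a 16-mer random double-stranded DNA library in Tris/NaCl/DTT/glycerol buffer at room temperature for 30 min. They were then washed, crosslinked with 0.1% formaldehyde, proximity-ligated (BsaI/T4 ligase, 1 h, 37 °C), PCR-amplified and sequenced on an Illumina NextSeq500. Binding signal is each 6-mer's read frequency for a factor divided by its frequency for the GST control.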

[2] = biological target: T2, GABPA (Homo sapiens, UniProt Q06546 1-454)
T2 sequence: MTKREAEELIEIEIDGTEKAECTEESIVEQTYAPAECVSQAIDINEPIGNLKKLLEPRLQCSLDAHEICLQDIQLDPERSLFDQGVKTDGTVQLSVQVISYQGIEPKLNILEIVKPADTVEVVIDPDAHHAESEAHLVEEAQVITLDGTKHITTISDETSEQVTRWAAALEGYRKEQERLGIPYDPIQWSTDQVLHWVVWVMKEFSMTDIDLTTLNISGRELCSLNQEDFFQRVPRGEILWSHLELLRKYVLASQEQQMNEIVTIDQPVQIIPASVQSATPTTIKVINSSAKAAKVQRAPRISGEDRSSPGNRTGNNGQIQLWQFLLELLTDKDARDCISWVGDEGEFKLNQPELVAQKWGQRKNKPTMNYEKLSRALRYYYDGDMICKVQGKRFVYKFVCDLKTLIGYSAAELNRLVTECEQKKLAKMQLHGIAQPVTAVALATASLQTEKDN
In short: as §1

[3] = biological target: T3, ERG (Homo sapiens, UniProt P11308 1-479)
T3 sequence: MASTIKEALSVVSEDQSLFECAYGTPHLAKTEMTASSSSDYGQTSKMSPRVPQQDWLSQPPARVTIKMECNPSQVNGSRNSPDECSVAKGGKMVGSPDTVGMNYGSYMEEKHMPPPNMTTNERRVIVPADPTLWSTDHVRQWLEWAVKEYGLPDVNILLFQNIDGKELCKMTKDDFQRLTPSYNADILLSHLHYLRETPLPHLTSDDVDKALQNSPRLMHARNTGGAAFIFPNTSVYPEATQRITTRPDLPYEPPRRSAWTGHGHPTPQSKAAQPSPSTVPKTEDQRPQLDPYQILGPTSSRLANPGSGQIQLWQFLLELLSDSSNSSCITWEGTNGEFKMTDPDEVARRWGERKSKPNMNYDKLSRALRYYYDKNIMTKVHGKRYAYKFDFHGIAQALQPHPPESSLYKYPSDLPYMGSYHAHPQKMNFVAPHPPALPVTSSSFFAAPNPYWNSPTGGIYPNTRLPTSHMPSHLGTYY
In short: as §1

[4] = biological target: ELF1 (Homo sapiens, UniProt P32519 1-619)
In short: as §1

[5] = biological target: T4, EHF (Homo sapiens, UniProt Q9NZC4 1-300)
T4 sequence: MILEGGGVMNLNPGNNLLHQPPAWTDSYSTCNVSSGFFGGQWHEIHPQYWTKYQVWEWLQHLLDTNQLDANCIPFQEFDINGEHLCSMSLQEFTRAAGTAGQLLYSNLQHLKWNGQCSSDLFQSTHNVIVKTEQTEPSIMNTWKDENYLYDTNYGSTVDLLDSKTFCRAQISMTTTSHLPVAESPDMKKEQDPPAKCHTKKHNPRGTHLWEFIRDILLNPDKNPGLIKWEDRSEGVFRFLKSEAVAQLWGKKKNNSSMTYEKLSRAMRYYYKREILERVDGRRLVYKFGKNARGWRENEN
In short: as §1

[6] = biological target: SPIB (Homo sapiens, UniProt Q01892 1-262)
In short: as §1

[7] = biological target: T5, FEV (Homo sapiens, UniProt Q99581 1-238)
T5 sequence: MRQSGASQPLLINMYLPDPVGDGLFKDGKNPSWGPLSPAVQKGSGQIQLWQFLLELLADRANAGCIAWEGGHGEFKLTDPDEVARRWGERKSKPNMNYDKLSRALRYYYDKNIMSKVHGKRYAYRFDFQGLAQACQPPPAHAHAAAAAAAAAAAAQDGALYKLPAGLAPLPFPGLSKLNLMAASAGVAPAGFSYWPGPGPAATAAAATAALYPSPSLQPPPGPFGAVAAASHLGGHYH
In short: as §1

[8] = biological target: ETV5 (Homo sapiens, UniProt P41161 1-510)
In short: as §1

[9] = biological target: ELF4 (Homo sapiens, UniProt Q99607 1-663)
In short: as §1

[10] = biological target: T6, ELK4 (Homo sapiens, UniProt P28324-2 1-405)
T6 sequence: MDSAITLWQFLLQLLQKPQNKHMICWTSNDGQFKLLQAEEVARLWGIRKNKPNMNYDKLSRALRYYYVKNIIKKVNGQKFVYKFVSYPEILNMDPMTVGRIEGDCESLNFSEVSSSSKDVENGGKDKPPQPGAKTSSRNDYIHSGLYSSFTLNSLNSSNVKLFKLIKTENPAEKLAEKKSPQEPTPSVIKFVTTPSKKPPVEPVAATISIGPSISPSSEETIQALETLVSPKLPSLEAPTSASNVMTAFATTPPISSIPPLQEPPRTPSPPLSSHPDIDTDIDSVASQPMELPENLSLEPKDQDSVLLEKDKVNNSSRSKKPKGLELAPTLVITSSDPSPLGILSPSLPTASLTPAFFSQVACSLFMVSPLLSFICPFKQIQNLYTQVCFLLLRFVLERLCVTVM
In short: as §1

Chain of SPIB (Q01892 whole entry): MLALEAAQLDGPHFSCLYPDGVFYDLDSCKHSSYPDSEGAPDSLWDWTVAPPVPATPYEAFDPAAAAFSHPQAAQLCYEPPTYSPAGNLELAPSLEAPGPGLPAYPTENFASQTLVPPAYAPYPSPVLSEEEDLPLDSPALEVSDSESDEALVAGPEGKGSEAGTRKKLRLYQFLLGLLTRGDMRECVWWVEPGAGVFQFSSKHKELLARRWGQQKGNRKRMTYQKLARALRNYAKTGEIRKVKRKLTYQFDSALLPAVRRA
Chain of ETV5 (P41161 whole entry): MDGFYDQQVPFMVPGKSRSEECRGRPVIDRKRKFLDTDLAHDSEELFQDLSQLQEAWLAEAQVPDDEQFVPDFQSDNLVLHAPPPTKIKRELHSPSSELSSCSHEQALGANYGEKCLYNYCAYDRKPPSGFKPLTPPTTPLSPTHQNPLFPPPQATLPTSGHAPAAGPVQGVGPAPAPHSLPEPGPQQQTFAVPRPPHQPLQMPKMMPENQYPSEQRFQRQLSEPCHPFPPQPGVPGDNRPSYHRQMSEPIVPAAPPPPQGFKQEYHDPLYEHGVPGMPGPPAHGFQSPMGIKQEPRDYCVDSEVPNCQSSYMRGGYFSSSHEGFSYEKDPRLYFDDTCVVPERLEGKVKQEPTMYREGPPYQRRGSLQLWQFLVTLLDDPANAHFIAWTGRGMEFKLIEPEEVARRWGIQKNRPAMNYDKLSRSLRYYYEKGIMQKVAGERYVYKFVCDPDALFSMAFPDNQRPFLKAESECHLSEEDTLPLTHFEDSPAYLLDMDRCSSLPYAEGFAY
Chain of ELF1 (P32519 whole entry): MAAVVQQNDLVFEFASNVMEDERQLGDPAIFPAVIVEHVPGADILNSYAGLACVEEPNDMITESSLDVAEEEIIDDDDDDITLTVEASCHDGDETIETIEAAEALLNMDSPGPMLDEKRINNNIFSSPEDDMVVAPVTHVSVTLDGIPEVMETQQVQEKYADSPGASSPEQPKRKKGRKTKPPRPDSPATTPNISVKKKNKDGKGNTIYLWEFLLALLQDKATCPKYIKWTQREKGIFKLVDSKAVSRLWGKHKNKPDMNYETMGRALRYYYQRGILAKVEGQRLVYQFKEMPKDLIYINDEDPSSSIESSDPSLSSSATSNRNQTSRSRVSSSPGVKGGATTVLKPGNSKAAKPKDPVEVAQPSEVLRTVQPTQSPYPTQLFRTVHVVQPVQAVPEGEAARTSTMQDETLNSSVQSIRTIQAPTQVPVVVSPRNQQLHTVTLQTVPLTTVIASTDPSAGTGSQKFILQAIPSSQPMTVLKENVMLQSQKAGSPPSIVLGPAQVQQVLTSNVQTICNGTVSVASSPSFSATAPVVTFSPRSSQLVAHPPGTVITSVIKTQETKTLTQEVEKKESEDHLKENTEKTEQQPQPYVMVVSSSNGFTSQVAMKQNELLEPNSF
Chain of ELF4 (Q99607 whole entry): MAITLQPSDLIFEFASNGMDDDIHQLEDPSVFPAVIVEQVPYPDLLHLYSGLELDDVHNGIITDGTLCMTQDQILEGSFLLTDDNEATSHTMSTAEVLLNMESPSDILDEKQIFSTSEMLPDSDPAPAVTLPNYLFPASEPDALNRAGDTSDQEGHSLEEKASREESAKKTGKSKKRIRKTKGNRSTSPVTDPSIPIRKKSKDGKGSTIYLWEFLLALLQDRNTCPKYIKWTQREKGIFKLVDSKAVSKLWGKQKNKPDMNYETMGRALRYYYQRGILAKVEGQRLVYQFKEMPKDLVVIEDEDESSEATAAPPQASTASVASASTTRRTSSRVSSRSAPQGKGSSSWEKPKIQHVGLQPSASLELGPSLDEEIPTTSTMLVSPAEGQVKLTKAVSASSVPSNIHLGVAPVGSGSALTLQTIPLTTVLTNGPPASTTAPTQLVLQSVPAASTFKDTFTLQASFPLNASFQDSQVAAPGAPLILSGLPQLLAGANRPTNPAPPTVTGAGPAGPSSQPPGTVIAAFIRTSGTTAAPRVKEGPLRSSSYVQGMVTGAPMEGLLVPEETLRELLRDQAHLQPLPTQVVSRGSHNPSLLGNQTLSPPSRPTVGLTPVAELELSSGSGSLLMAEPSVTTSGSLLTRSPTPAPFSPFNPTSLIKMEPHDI

In the case of CGTAAA, the binding signal [1] is reported as 1.12 fold enrichment (6-mer frequency, TF over GST control), the binding signal [2] is reported as 1.23 fold enrichment (6-mer frequency, TF over GST control) and the binding signal [3] is reported as 1.13 fold enrichment (6-mer frequency, TF over GST control). For the same sequence, the binding signal [4] was 1.07 fold enrichment (6-mer frequency, TF over GST control), the binding signal [5] was 1.13 fold enrichment (6-mer frequency, TF over GST control) and the binding signal [6] was 1.08 fold enrichment (6-mer frequency, TF over GST control). For the same sequence, the binding signal [7] was 1.04 fold enrichment (6-mer frequency, TF over GST control), the binding signal [8] was 1.14 fold enrichment (6-mer frequency, TF over GST control) and the binding signal [9] was 1.11 fold enrichment (6-mer frequency, TF over GST control). For the same sequence, the binding signal [10] was 1.05 fold enrichment (6-mer frequency, TF over GST control).
